# Assays:
# Experiment in all cases: PBM binding z-score (relative to random genomic background probes); higher = stronger binding; sequences stand for … in GC…GCGATTGACAGCGTAGAATGAAGG
# [1] = tested on: PPARg:RXRa DBDmut IVT, anti-RXR (DBD mutation: RXRa K156A/R161A, NR concentration 270 nM, RXRa partner concentration 90 nM)
# In short: (§1)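 Binding z-scores were set against random background probes. The data came from custom Agilent 4×180K protein-binding microarrays carrying double-stranded probes with 34-nt variable regions, incubated 1 h with ligand-free nuclear receptor dimers. Partner-specific antibodies detected binding, and scanned fluorescence was regression-normalized.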
# [2] = tested on: PPARg:RXRa IVT, anti-PPARg (NR concentration 270 nM, RXRa partner concentration 90 nM)
# In short: as §1
# [3] = tested on: PPARg DBDmut:RXRa IVT, anti-PPARg (DBD mutation: PPARg1 K132A/R137A, NR concentration 270 nM, RXRa partner concentration 90 nM)
# In short: as §1
# [4] = tested on: PPARg DBDmut IVT, anti-PPARg (DBD mutation: PPARg1 K132A/R137A, NR concentration 270 nM)
# In short: as §1
# [5] = tested on: PPARg homodimer (NR concentration 180 nM)
# In short: as §1
# [6] = tested on: PXR:RXRa (NR concentration 270 nM, RXRa partner concentration 90 nM)
# In short: as §1
# [7] = tested on: PXR homodimer (NR concentration 270 nM)
# In short: as §1
# [8] = tested on: RARa:RXR (NR concentration 270 nM, RXRa partner concentration 90 nM)
# In short: as §1
# [9] = tested on: RARa homodimer (NR concentration 270 nM)
# In short: as §1
# [10] = tested on: RARb:RXRa (NR concentration 270 nM, RXRa partner concentration 90 nM)
# In short: as §1
Sequence,PBM binding z-score [1],PBM binding z-score [2],PBM binding z-score [3],PBM binding z-score [4],PBM binding z-score [5],PBM binding z-score [6],PBM binding z-score [7],PBM binding z-score [8],PBM binding z-score [9],PBM binding z-score [10]
CCGACTGGGGCAAGTTTACCATAACGCACAGCCA,3.19,2.78,-0.473,-0.469,0.332,-0.0221,0.029,0.0414,0.4,1.02
TCAGATAGGTAATACAGGTGAAAGTCGGCATCTA,2.72,1.82,0.894,0.382,0.675,0.557,0.387,0.619,1.19,0.567
TTTCCAAGGTGAAGGTCGTTGATCCCTCTGTAGA,1.63,3.3,-0.24,0.793,1.03,1.68,0.247,2.21,-0.347,2.29
CGTCCAAGGTCAATGGTAGGTCAGTGAAAGCATT,3.32,3.95,-0.0725,-0.844,5.44,4.84,1.79,5.88,1.16,5.37
GGAACGAGGGCAAAGTTTATAGCATCTGTCGACG,4.26,4.43,0.246,0.345,0.817,1.91,0.961,1.74,0.0168,2.6
TTACTAAGGTGAAGGTCGTTGATCCCTCTGTAGA,3.98,4.68,1.15,0.702,1.39,1.84,0.493,2.6,0.0273,2.58
CGAAGTAGGTCAGAACAGGACAGTGAAGGATGAT,7.52,7.53,0.926,0.783,1.04,0.897,-0.0169,0.781,0.475,2.75
CGAACTAGGTCATTTACAGGACAGTGAATAGTAA,8.11,8.23,5.73,3.57,2.35,1.74,0.63,2.39,0.283,3.39
TCATATAGGTAAATGCTTGGTGAAAGTCCGATCT,4.12,2.04,1.15,1.07,0.653,0.501,0.156,0.651,1.11,0.221
GCTGCTAGGTCAACTGATGGTCGGCTAAAGCTCG,4.58,4.01,0.404,-0.469,0.839,1.4,-0.734,2.31,-0.561,4.45
ACAGACCGGTGAGTGAAGGTAACTCAGCTGGACG,-0.439,-0.283,-0.662,-1.09,-0.786,-0.593,-0.655,-0.54,-0.997,-0.197
TGGCCTAGGTCATTCAGGGGCCAGTATAGAAAGC,1.06,2.22,-0.515,-0.779,1.82,2.48,-0.213,3.77,0.313,3.94
ATACCAAGGTGATCGTGACGTCGTTGATACTAAC,0.791,1.2,0.681,0.866,0.477,0.0619,0.0409,0.447,0.899,0.752
GGAACGAGGGCATTCGACTTGATAGCATGGCGAT,2.67,2.21,0.442,0.0396,-0.0413,0.499,0.283,-0.119,-0.012,1.6
TATACAGGGTCAAAGGCAAGAGTACGAATGTCGA,2.4,4.77,3.32,1.87,2.27,3.86,1.15,5.3,1.42,4.43
CCTAGTAGGCCAATCTGGGTCACTCAAGGCTTGA,6.2,6.35,0.0197,-0.994,0.502,1.07,-0.356,1.39,-0.858,1.78
AGAACGAGGGCACGCTGAGTGGATAGCAGAGTAG,4.13,3.9,0.715,0.00545,0.149,0.143,-0.338,0.776,-0.364,2.42
TAGCCTAGGTCATTCACGGGCCAGTATAGAAAGC,1.89,2.6,1.17,0.147,2.35,2.01,-0.0937,2.84,0.0278,3.69
GCGACTGGGGCATCAGCCGGTTACCATAACTTAA,3.39,2.34,-1.15,-1.34,-0.348,-0.89,-0.327,-0.651,-1.07,0.332
TAGCCTAGGTCATTGGGCCTGTATAGTACGCATC,2.39,3.03,-0.124,-0.181,1.46,1.65,-0.0817,2.37,-0.457,3.55
ACTCAAAGTTCACTAGGTAACGTAAGATTCAGCT,3.09,4.19,1.81,1.14,3.86,4.2,3.09,3.17,3.01,4.95
GCGTCTGGGGCAAAGCAGGTTACCATAAGGTTGG,3.3,2.33,-0.833,-1.14,0.154,0.372,-0.589,0.843,-1.37,1.17
TCTTGTAGATCAATAGAGTTTAAGAAAGTGCGCT,1.58,0.625,0.851,0.852,-0.192,2.24,0.847,0.263,0.0115,0.375
TCGAGTAGGTTAGTCGGAGCATTCAGCCAACATA,2.04,1.68,-0.361,-0.571,0.0245,-0.452,-0.761,-0.167,-0.593,-0.208
TCATATAGGTAATACGGGTGAAAGTCGGCATCTA,3.97,3.5,0.9,0.874,0.552,0.662,0.363,1.01,1.49,0.495

Sequence,PBM binding z-score [1],PBM binding z-score [2],PBM binding z-score [3],PBM binding z-score [4],PBM binding z-score [5],PBM binding z-score [6],PBM binding z-score [7],PBM binding z-score [8],PBM binding z-score [9],PBM binding z-score [10]
TCGAGTAGGTTACAAATGGGGCATTCAGCTTTCT,3.56,3.01,0.207,-0.201,0.131,0.0276,-0.499,0.475,0.267,0.54
AGAACGAGGGCACGCTGAGTTGAAAGCAGAGTAG,3.49,3.67,0.808,0.246,0.111,1.36,-0.00968,1.1,-0.124,2.51
CCTTACGGGTCACTTCAGGTTATAGCATCGGAGT,3.08,3.1,0.834,0.414,1.97,5.04,0.776,3.67,1,3.57
CAAACTAGGTCAAAGGTGAAAGTCGAGCCAACCA,8.83,8.9,5.06,3.41,4.11,4.59,0.25,7.31,1.09,4.41
GGAACGAGGGCAAGTTGATAGGAGAGTTTGATGG,3.49,2.69,-0.522,0.0128,0.664,0.817,1.15,0.165,-0.204,2.63
ACTTTCGGGTCAACGAGGTTATAGCACGCGTATA,3.31,4.16,1.8,1.14,2.32,5.37,6.97,4.91,1.53,4.29
CGTCAAAGTTCAACTAAGGTAACGGAAAGCACGC,0.353,2.18,0.489,0.064,3.4,5.37,3.68,3.89,1.31,5.45
CGTCAAAGTTCAACTAAGATAACGTAAAGCACGC,0.308,2.03,1.72,2.53,4.35,4.78,3.71,4.27,2.93,5.08
TCTTGTAGATCAGCAGGTTAAAAAAGCTGGCCAA,1.58,0.467,-0.542,0.0495,0.159,0.148,-0.197,0.613,-0.11,0.0554
TCGAGTGGGTTAGGGGCATTCAGAATGGCGTCGA,1.25,0.919,-0.337,-0.345,0.908,1.04,0.501,0.739,0.24,0.943
ATACCATGGTGATCGTGAGGTCGTTGATACTAAC,-0.0684,0.0915,-0.0138,0.737,0.319,1.75,1.17,1.27,-0.088,0.235
ACTAGCAGGCCAAGTTTAGGTCACTCAAACAAAG,0.729,1.54,-0.154,-0.113,0.824,0.86,0.177,1.7,-0.431,2.33
GGAACGAGGGCATTCGAGTTGAAAGCATGGCGAT,2.58,2.01,-0.14,-0.111,0.301,3.96,1.15,1.18,-0.521,1.71
TCGTATAGGTAAACAGGTGAAAGTCCGTAAGTTA,2.73,2.33,0.663,0.619,1.46,0.831,0.735,1.22,1.47,0.797
ATATGTAGGTTAGCTCGGGTCATTCAGACTAGGC,6.41,6.32,1.69,1.22,2.02,4.79,1.22,3.11,0.826,2.09
CGAACTAGGTCAAGGACAGAGAATCTCCGCACGC,8.21,8.28,3.36,1.6,1.59,0.886,-0.0315,1.87,0.29,3.87
TTTGCTAGGTCAACGATGGTCAGCTAATCTGCTA,4.45,5.11,0.599,0.434,0.874,1.46,-0.501,2.15,-0.298,4.13
TCATATAGGTAGATGCTAGGTGAAAGTCCGATCT,2.54,0.996,0.387,0.246,0.348,0.415,0.366,0.657,0.534,0.174
TCATATCGGTAAATGCTAGGTGAAAGTCCGATCT,1.8,1.17,0.763,0.728,0.249,0.387,-0.111,0.463,-0.336,0.381
AGAATGAGGTTAAGATCAGGGTAACAGAATACAT,3.19,3.28,1.74,0.532,1.13,1.73,0.602,2.85,0.262,2.08
TGTTAAAGTTCAAAGGTAACGTAAGTATCCACAC,0.162,3.26,2.15,2.02,3.98,5.77,4.11,6.35,1.41,4.93
TCTAGCAGGCCAGAAGGTCACTCAAGAGGTACGG,1.1,0.932,-0.221,-1.25,2.43,2.79,-0.00251,3.63,-0.201,3.28
AATACAGGGTCATCGTTGGCCAGAGTACGCACAG,2.72,4.4,1.78,2.43,2.34,4.57,0.72,5.31,1.34,4.37
TCTGGTTGGTCAAAGGTCACACACTCGAAATGCG,3.03,5.67,2.56,3.21,7.5,6.15,2.71,7.76,4.92,4.96
